Laboratory results as given in PMC5540273 (PLoS ONE, 2017).

test system: RPS6KA4(Kin.Dom.1-N-terminal); conditions: concentration: 1 μM, replicates: in singlicate; n = 1
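Further: KINOMEscan kinase panel screen.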

SMILES	%Inh
COc1cc(Nc2nccc(N3CCC(NC(=O)Nc4cccc(C(C)=O)c4)C3)n2)cc(OC)c1OC (stereo not shown) [GSK1379753]	7%
COc1cc(Nc2nccc(-c3c(-c4cccc(NC(=O)c5c(F)cccc5F)c4)nn4ncccc34)n2)cc(OC)c1OC [GSK327238]	55%
O=C(Nc1n[nH]c2nc(-c3ccc(O)cc3)ccc12)C1CC1 [SB-710363]	8%
O=c1[nH]cc(-c2ccc(N3CCOCC3)cc2)c2sc(-c3cn[nH]c3)cc12 [GSK2276055]	2%
O=C(Nc1cccc(-c2nn3ccccc3c2-c2ccnc(Nc3cccc(F)c3)n2)c1)c1c(F)ccc(F)c1Cl [GSK357952]	15%
CC(C)c1nc(-c2cccc(NS(=O)(=O)c3c(F)cccc3F)c2F)c(-c2ccnc(Nc3ccc(N4CCOCC4)nc3)n2)s1 [GSK2008607]	0%
CC(=O)N1CCN(c2ccc(Nc3nccc(-c4sc(C(C)C)nc4-c4cccc(NS(=O)(=O)c5cccc(Cl)c5)c4)n3)cn2)CC1 [GSK1660437]	10%
O=C(Nc1cccc(-c2nn3ncccc3c2-c2ccnc(Nc3ccccc3)n2)c1)c1c(F)cccc1F [GSK198271]	18%
Cl.c1ccc(-c2ccc3c(Nc4ccc5[nH]ncc5c4)ccnc3c2)nc1 [GW440137]	0%
Cn1cc(-c2[nH]c3cc(NC(=O)[C@H](N)C4CCCCC4)cc4c3c2C=NNC4=O)cn1	96.8%
CNC(=O)c1ccccc1Nc1nc(Nc2ccc(N3CCOCC3)cc2)ncc1Cl.Cl [GSK1576028]	99.7%
c1ccc(-c2cnc3nccnn23)cc1 [AH20685]	0%
CN(C)S(=O)(=O)c1cc(-c2ccc3nccc(-c4cccc(S(N)(=O)=O)c4)c3c2)cnc1N [GSK1669921]	15%
COc1cccc(NC(=O)NC2CCN(c3ccnc(Nc4cc(OC)c(OC)c(OC)c4)n3)C2)c1 (stereo not shown) [GSK1379763]	0%
C[C@@H](Oc1cc(-n2cnc3cc(-c4ccnc(NCCS(C)(=O)=O)c4)ccc32)sc1C(N)=O)c1ccccc1Cl [GSK907232]	57%
Fc1ccc(-c2ncn(C3CCNCC3)c2-c2ccnc(Oc3ccc(-c4ccccc4)cc3)n2)cc1 [SB-245391]	12%

SMILES	%Inh
COc1cccc(C(=O)Nc2cccc(Oc3ccc4nc(NC(=O)C5CC5)cn4n3)c2)c1	40%
Nc1ncc(-c2cccnc2)c2scc(-c3ccc4c(c3)CCN4C(=O)Cc3ccccc3)c12 [GSK683281]	24%
Cc1occc1-c1ncc(OC[C@@H](N)Cc2c[nH]c3ccccc23)cc1-c1ccc2[nH]nc(C)c2c1.O=C(O)C(F)(F)F [GSK682037]	8%
Nc1n[nH]c2cnc(-c3ccccc3)cc12 [SB-642124]	0%
Cc1ccc(S(=O)(=O)Nc2ccc(Nc3nccc(Nc4cccc5[nH]ncc45)n3)cc2)cc1 [GSK581271]	0%
c1ccc(-c2n[nH]cc2Nc2ccnc3ccccc23)nc1 [GW694077]	3%
COc1ccc(Nc2nccc(NCCNC(=O)c3cc4ccccc4s3)n2)cc1 [GSK1379896]	0%
Cc1ccc(F)c(C(=O)Nc2cccc(-c3nn4ccccc4c3-c3ccnc(Nc4cccc(F)c4)n3)c2)c1F [GSK361061]	34%
CC(C)(C)c1ccc2nccc(Nc3cccc(O)c3)c2c1 [GW856795]	0%
COc1cc(Nc2ncc3c(C)nc(-c4cc5ccccc5[nH]4)n3n2)cc(OC)c1OC [GW869516]	44%
COC(=O)Nc1nc2ccc(Oc3ccc(NC(=O)Nc4cc(C(F)(F)F)ccc4F)cc3)cc2n1C.Cl [GW692089]	6%
CCCCc1nn2ncccc2c1-c1ccnc(Nc2ccc(N3CCN(C)CC3)cc2)n1 [GW684941]	8%
O=C(O)C(F)(F)F.O=C(O)C(F)(F)F.O=c1[nH]ccc2nc(N[C@@H]3CCCNC3)nc(Nc3ccc(S(=O)(=O)N4CCOCC4)cc3)c12 [GSK2177277]	98.7%
Cl.Cl.NCC(C(=O)Nc1cc(Br)c(-c2ccnc3[nH]ccc23)s1)c1ccccc1 (stereo not shown) [GSK1269851]	18%
COc1ccc(-c2coc3ccc(-c4nnc(SCc5ccc(OC)c(C(F)(F)F)c5)o4)cc23)cc1	9%
